High-throughput results: PubChem, several laboratories
In the library only some 3.3% were active in any assay of this set; here they are far more common.
NR3A LBD binder: binders of NR3A ligand-binding domain, primary screen, biophysical, differential scanning fluorimetry, uHTS; Glutamate receptor ionotropic, NMDA 3A (GRIN3A) ligand-binding domain; NR3A LBD differential scanning fluorimetry, Tm shift; 0% = protein alone, 100% = glycine-bound protein; Tm shift relative to glycine control, % at 25 µM; actives 2.5% (n = 340,000);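 active = melting temperature shift of at least 10% of the positive control shift, at one fixed dose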
HGIII-sPLA2 inh: human group III sPLA2 inhibitors, primary screen, biochemical, QFRET, BODIPY PC-A2 liposome substrate; Group 3 secretory phospholipase A2 (Homo sapiens), Q9NZ20; QFRET BODIPY PC-A2 liposome hydrolysis, fluorescence; inhibition, % at 12.2 µM; actives 0.56% (n = 370,000); AID 743126, 2013;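 active = inhibition above mean plus 3 SD of compounds lying within the high and low control bounds, cut at about 19% in these data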
UBC13 inh: UBC13 polyubiquitin chain formation inhibitors, primary screen, biochemical, TR-FRET, uHTS; Ubiquitin-conjugating enzyme E2 N (Homo sapiens), P61088; inhibition, % at 20 µM; actives 0.47% (n = 330,000); AID 485273, 2010; in the data active = inhibition above about 45%, passing the limit was not always enough
Target sequence (P61088 whole entry, looked up): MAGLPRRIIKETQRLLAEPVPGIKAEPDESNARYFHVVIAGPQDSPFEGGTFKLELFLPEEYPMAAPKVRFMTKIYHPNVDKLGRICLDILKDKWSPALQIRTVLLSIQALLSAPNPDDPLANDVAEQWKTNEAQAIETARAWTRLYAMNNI
SUMO HTRF inh: inhibitors of in vitro SUMOylation cascade, primary screen, biochemical, HTRF, uHTS. HTRF SUMOylation assay, SAE1/SAE2 + UBC9. actives 0.36% (n = 290,000). AID 2006, 2009. inhibition, % at 35 µM. SUMO-conjugating enzyme UBC9 (Homo sapiens), P63279; in the data active = inhibition above about 50%, passing the limit was not always enough
Target sequence (P63279 whole entry, looked up): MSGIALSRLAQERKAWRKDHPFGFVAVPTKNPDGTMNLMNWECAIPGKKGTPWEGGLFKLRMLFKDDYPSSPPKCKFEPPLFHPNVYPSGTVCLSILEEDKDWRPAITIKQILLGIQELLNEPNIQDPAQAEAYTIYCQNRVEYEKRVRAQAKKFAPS
Hits are given with their value; - = inactive; ? = inconclusive; . = no result given.

SMILES	NR3A LBD binder	HGIII-sPLA2 inh	UBC13 inh	SUMO HTRF inh
Oc1ccc(-c2nc3ccccc3s2)c(O)c1	39	-	-	-
COc1cc(-c2oc3cc(O)cc(O)c3c(=O)c2O[C@@H]2O[C@H](COC3O[C@@H](C)[C@H](O)[C@@H](O)[C@H]3O)[C@@H](O)[C@H](O)[C@H]2O)ccc1O (some centres not stated)	13	-	-	.
Nc1ccc2nn(-c3cccc4ccccc34)nc2c1	-	-	-	58
CCCCn1c(=NC(=O)c2cccnc2)c(C(=O)OCC)cc2c(=O)n3ccccc3nc21	-	-	.	-
CC(=O)NC1=C(NC2CCS(=O)(=O)C2)C(=O)c2ccccc2C1=O (configuration not stated)	13	-	-	-
O=C(Nc1ccc(Cl)c(Cl)c1)c1ccc(Cn2cc(Cl)cn2)cc1	24	-	.	-
COc1ccc(NC(=O)c2ccc(NC(=O)CN3CCN(c4ccccc4)CC3)cc2)cc1	18.9	-	-	.
CC(=O)Nc1ccc(SC[C@H](Cc2ccccc2)N2CCN(CC(C)C)CCC2=O)cc1	-	-	-	-
Nc1ccc(-n2nc3ccccc3n2)cc1	-	-	-	.
CN(C)c1ccc(NC(=O)/C=C/c2ccccc2Cl)cc1	31	-	-	-
O=C(/C=C\c1ccccc1)Nc1ccc(NC(=O)c2ccco2)cc1	25	-	-	-
O=[N+]([O-])c1ccc(/C=N/Nc2nc(NCc3ccccc3)nc(N3CCOCC3)n2)cc1	-	-	-	-
COc1ccc(NS(=O)(=O)c2cccs2)c(OC)c1	15	-	-	-
COc1cc(OC)cc(C(=O)NC(=S)Nc2cccnc2)c1	-	-	-	-
Oc1ccc(/C(Cc2ccc3ccccc3n2)=N\Nc2ccccc2)c(O)c1	-	-	-	-
Cc1cc(NC(=O)Nc2ccc3c(ccn3C)c2)sn1	17	-	-	.
Cc1cc2nc(CO)[nH]c2cc1C	15	-	-	-
COc1ccc(O)c(-c2cc(-c3cccc(Br)c3)n[nH]2)c1	16	-	-	-
CN(CC(=O)Nc1ccccc1Br)C(=O)c1cccnc1Nc1cccc(C(F)(F)F)c1	15	-	-	-
CCOc1cc(/C=N/NC(=O)c2nnn(-c3nonc3N)c2C)ccc1OCc1ccc(F)cc1	15.4	-	-	-
O=C(CN1C(=O)NC(Cc2c[nH]c3ccccc23)C1=O)Nc1ccc(Br)cc1F (configuration not stated)	12.4	-	-	.
Cc1cc(Cl)nc(-c2ccccc2O)n1	-	-	-	-
Cc1ccc(-c2cc(C(=O)NN=Cc3ccccc3OCC(=O)O)[nH]n2)cc1	.	-	.	.
O=C(NCCc1ccccc1)OCc1cn(-c2ccc(F)cc2)nn1	.	-	.	.
CN(C)S(=O)(=O)c1cccc(NC(=S)Nc2ccc3cn[nH]c3c2)c1	-	-	-	-
SMILES	NR3A LBD binder	HGIII-sPLA2 inh	UBC13 inh	SUMO HTRF inh
Cc1ccc(-c2cc(C(=O)NN=C/C=C/c3ccco3)[nH]n2)cc1C	.	-	.	.
Cc1nc(-c2ccc(F)cc2)c(CC(=O)N(C)CC(=O)Nc2ccc(Cl)c(C(F)(F)F)c2)s1	12	-	.	.
NC(=O)c1ncn([C@@H]2O[C@H](CNCc3ccccc3C#Cc3ccccc3)[C@@H](O)[C@H]2O)n1	11	-	.	.
COc1ccc(OC)c(NC(=O)c2cc(-c3cc(C)c(C)cc3O)n[nH]2)c1	40.5	-	-	-
O=C(NCCc1ccccc1)C1CCCN(c2ncnc3c2nc2n3CCCCC2)C1 (configuration not stated)	-	-	-	-
O=C(CSc1nnc(-c2ccccc2F)n1-c1ccccc1)c1ccc2ccccc2c1	.	-	.	.
COc1cc(/C=C(\C#N)c2ccccn2)ccc1OCc1ccc(Cl)cc1	13.6	-	-	-
Cc1ccc(C(=O)/C=C\C(=O)c2ccc(C)cc2)cc1	-	-	.	-
O=C(Nc1ccc(-c2csc(Nc3ccccc3)n2)cc1)c1ccccc1	17.3	-	-	-
Cc1nn(-c2nc3ccccc3s2)c(N)c1-c1ccccc1	-	-	-	-
COc1ccc2nc(NC(=O)Nc3cccc4ccccc34)sc2c1	23.2	-	-	-
Cc1ccc(NC(=O)Nc2cccs2)cc1	11	-	-	-
C#CCOCCOCCOCCNc1nc(N2CCOCC2)nc(N2CCN(C(=O)[C@H]([C@@H](C)CC)n3cc(CCCN=C(N)N)nn3)CC2)n1	-	-	-	-
O=C(NCCc1c[nH]c2ccccc12)c1ccc(Sc2ccccc2Cl)c([N+](=O)[O-])c1	.	-	.	.
Oc1ccc(N=Cc2ccc(O)c(O)c2)cc1	-	.	-	?
O=C(Nc1nc(-c2ccco2)c(-c2ccco2)s1)C1CCC1	-	-	-	61
CC(=O)Nc1ccc(S(=O)(=O)N(CCO)Cc2ccccc2)cc1	-	-	-	-
Cc1ccccc1NC(=O)N(C)[C@H]1C[C@H]2c3[nH]c4c(-c5ccccc5)cccc4c3CCN2C(=O)[C@H]1[C@H](C)O	.	-	.	.
O=C(Nc1ccccc1)Nc1cccc(-c2cn3cccnc3n2)c1	12.8	-	-	-
COc1ccc(/C=N/NC(=O)c2nnn(-c3nonc3N)c2C)cc1OC	.	-	.	.
COc1ccc(NC(=O)c2cc(-c3cc(F)ccc3OC)n[nH]2)c(OC)c1	.	-	.	.
CCOc1ccc(-c2nc(CCl)cs2)cc1	-	-	-	-
Cc1cc(S(=O)(=O)N(Cc2ccc3c(c2)OCO3)CC2CCCO2)ccc1-n1cnnn1 (configuration not stated)	21.2	-	-	-
N#Cc1ccc(-c2csc(NNC(=O)c3ccccc3)n2)cc1	-	38.9	-	-
CC(C)(C)OC(=O)/C=C/[C@@H](CC1CCCC1)Sc1ccc(C(C)(C)C)cc1	.	-	.	.
SMILES	NR3A LBD binder	HGIII-sPLA2 inh	UBC13 inh	SUMO HTRF inh
Cc1nc(Nc2ccc(Cl)cc2)c2oc3ccccc3c2n1	.	-	-	-
Fc1ccccc1Cn1ccc2ccc(-c3ccc4ccn(Cc5ccccc5)c4c3)cc21	.	-	.	.
Oc1cccc(/C=C/c2ccc3cccc(O)c3n2)c1	20	-	-	-
NS(=O)(=O)c1ccc(N2N=C(c3ccc(Br)cc3)CC2c2ccc(F)cc2)cc1 (configuration not stated)	39.2	-	-	-
CCOc1ccc(NC(=O)Nc2cccs2)cc1	19	-	-	-
CCCn1c(C(C)Nc2nc(-c3ccc(Cl)c([N+](=O)[O-])c3)cs2)nc2ccccc21 (configuration not stated)	-	-	-	-
COc1cccc(-c2ccc(NC(=O)C3CCCN(CCCn4cccn4)C3)cc2)c1 (configuration not stated)	10.3	-	-	-
